This note sets out measurements from PubChem BioAssay (Tox21).

The nature of assay [1]: qHTS assay to identify small molecule agonists of H2AX (AID 1224845; active = well fitted activation curve with a large enough effect in the signal ratio in the repeat runs, not every such curve was filed as active; the % refers to the signal ratio; also: potency is read from the fitted curve at half-maximal effect). The procedure, abridged:
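Wild-type CHO-K1 cells plated overnight, then exposed 3 hr at 37C to compounds at 15 concentrations (0.76% DMSO). Lysed, then HTRF anti-pH2AX(S139)-cryptate/anti-H2AX-d2 detection after 24 hr at room temperature; emissions 665 and 620 nm.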
(In general: qHTS replaces the single test concentration by a dilution series.)

A short description of assay [2]: qHTS assay to identify small molecule agonists of the hypoxia (HIF-1) signaling pathway (AID 1224846; active = well fitted activation curve with a large enough effect in the signal ratio in the repeat runs, not every such curve was filed as active; the % refers to the signal ratio). The procedure, abridged: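 HRE-bla ME-180 beta-lactamase reporter cells in medium with 0.5% dialyzed FBS, pre-incubated 5 h then exposed to compounds 17 h at 37C, 5% CO2; reporter induction read with CCF4-AM FRET substrate.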
Assay [3] is described as follows: qHTS RealTime-Glo MT Cell Viability Assay in HepG2 cells - 24 hour (AID 1224867). Also: nearly all actives have a fitted effect of over 50% in size. The procedure, abridged:
(§1)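 Cell number in HepG2 cultures estimated from NanoLuc luminescence generated by metabolic reduction of a prosubstrate by living cells. The homogeneous, nonlytic format allowed repeated reads at 0, 8, 16, 24, 32 and 40 h of compound exposure.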

A short description of assay [4]: qHTS RealTime-Glo MT Cell Viability Assay in HEK293 cells - 32 hour (AID 1224868). Also: nearly all actives have a fitted effect of over 50% in size. Also: potency is read from the fitted curve at half-maximal effect. As to activity change, negative = cytotoxic: top concentration of the series differs between compounds. The procedure, abridged: (§2)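 Homogeneous bioluminescent viability format in HEK293 cells (600 cells/well). Following 5 h at 37 C/5% CO2, 23 nL compound was pintooled; the signal was measured repeatedly during 40 h incubation.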
The nature of assay [5]: A CellTox Green Cytotoxicity Assay to monitor cytotoxicity in HEK293 cells - 0 hour (AID 1224869). Also: nearly all actives have a fitted effect of over 50% in size. The procedure, abridged: (§3)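 HEK293 cells, 600/well, were preincubated 5 hours and then exposed to compounds at 37 C for up to 40 hours. A cell-impermeant cyanine dye staining dead-cell DNA was read by fluorescence at 0, 8, 16, 24, 32 and 40 h time points.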
A short description of assay [6]: qHTS RealTime-Glo MT Cell Viability Assay in HepG2 cells - 40 hour (AID 1224870). Also: nearly all actives have a fitted effect of over 50% in size. The procedure, abridged: (§4)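 HepG2 cells mixed with RealTime-Glo MT reagents (NanoLuc plus cell-permeant prosubstrate) were seeded at 600 cells/well, incubated 5 h at 37 C/5% CO2, then pinned with compounds in DMSO; nonlytic luminescence tracked viability during 40 h treatment.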
Assay [7] is described as follows: A CellTox Green Cytotoxicity Assay to monitor cytotoxicity in HEK293 cells - 40 hour (AID 1224871). Also: nearly all actives have a fitted effect of over 45% in size. The procedure, abridged:
as §3

Assay [8] is described as follows: qHTS RealTime-Glo MT Cell Viability Assay in HEK293 cells - 16 hour (AID 1224872). The procedure, abridged: as §2
Assay [9] is described as follows: qHTS RealTime-Glo MT Cell Viability Assay in HepG2 cells - 8 hour (AID 1224873). Also: nearly all actives have a fitted effect of over 55% in size. The procedure, abridged:
as §4

The nature of assay [10]: qHTS RealTime-Glo MT Cell Viability Assay in HEK293 cells - 40 hour (AID 1224874). Also: nearly all actives have a fitted effect of over 50% in size. Also: potency is read from the fitted curve at half-maximal effect. The conditions noted are these: RealTime-Glo luminescence; max response: stronger effect = lower value. The procedure, abridged: (§5)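 600 cells/well were plated with the nonlytic NanoLuc/prosubstrate reagent, pre-incubated 5 h, then given 23 nL of compound in DMSO. Incubation at 37 C for 40 h, with luminescence from viable-cell-reduced substrate read repeatedly from 0 h.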

A short description of assay [11]: A CellTox Green Cytotoxicity Assay to monitor cytotoxicity in HEK293 cells - 24 hour (AID 1224875). Also: series mostly up to about 77 µM; nearly all actives have a fitted effect of over 45% in size. The procedure, abridged: as §3
A short description of assay [12]: A CellTox Green Cytotoxicity Assay to monitor cytotoxicity in HepG2 cells - 16 hour (AID 1224876). Also: nearly all actives have a fitted effect of over 45% in size. The procedure, abridged:
(§6)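 HepG2 cells, 600/well, preincubated 5 h with CellTox Green dye, then exposed to Tox21 compounds in DMSO at 37 C for up to 40 h. Dead-cell DNA fluorescence read at the indicated time point.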

A short description of assay [13]: qHTS RealTime-Glo MT Cell Viability Assay in HepG2 cells - 32 hour (AID 1224877). Also: nearly all actives have a fitted effect of over 55% in size. The procedure, abridged:
as §1

Assay [14] can be described thus: A CellTox Green Cytotoxicity Assay to monitor cytotoxicity in HepG2 cells - 24 hour (AID 1224878). Also: nearly all actives have a fitted effect of over 45% in size. The procedure, abridged: as §6
A short description of assay [15]: A CellTox Green Cytotoxicity Assay to monitor cytotoxicity in HepG2 cells - 40 hour (AID 1224879). Also: nearly all actives have a fitted effect of over 40% in size. The procedure, abridged: as §6
A short description of assay [16]: qHTS RealTime-Glo MT Cell Viability Assay in HEK293 cells - 0 hour (AID 1224880). The procedure, abridged: as §5
Assay [17] in a line: A CellTox Green Cytotoxicity Assay to monitor cytotoxicity in HEK293 cells - 32 hour (AID 1224881). Also: nearly all actives have a fitted effect of over 40% in size. The procedure, abridged: as §3
Assay [18] can be described thus: qHTS assay to identify small molecule antagonists of the estrogen related receptor (ERR) signaling pathway from Tox21 library (AID 1224848). Also: nearly all actives have a fitted effect of over 50% in size. The procedure, abridged: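 Cells: ERR line, 2,000/well; 6 h preincubation 37 C/5% CO2. Cpd in DMSO via pin tool; 18 h, 37 C. ONE-Glo, 30 min RT, luminescence.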
Assay [19] in a line: qHTS assay to identify small molecule agonists of the estrogen related receptor (ERR) signaling pathway from Tox21 library (AID 1224849; calls by dose curve; also: nearly all actives have a fitted effect of over 15% in size). The procedure, abridged: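 ERR reporter cells (NTP line) pre-incubated 6 hours at 37 C, then exposed to compounds for 18 hours at 37 C. ONE-Glo luciferase luminescence was read after 30 minutes at room temperature.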
Assay [20] in a line: qHTS assay to identify small molecule agonists of H2AX - cell viability counter screen (AID 1224847; calls by dose curve; also: top concentration of the series differs between compounds; nearly all actives have a fitted effect of over 30% in size). The procedure, abridged: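 For this counter screen, overnight-attached CHO-K1 cells received test compounds (15 concentrations, 0.76% DMSO final); 3 hr later at 37C, CellTiter-Glo reagent was added and luminescence recorded after 30 min at room temperature.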

A number with no mark means an inactive call. Results filed as inconclusive are left out. Activity calls are given as the source filed them. Unless noted, calls follow the shape of the dose curve; as a rule, active = well fitted curve in the direction sought with a large enough effect in the repeat runs; inconclusive = weak or mixed curves; inactive = no such curve, though single readings can be large; an effect the other way counts as inactive or inconclusive.
% is scaled to controls: 0 for no effect and ±100 for the full control effect.

For `CCCC[N+](C)(CCCC)CCCC`, the Potency result in [1], in [4], in assay [6], in [7], in [8] and in assay [13] was “inactive” in each case. In addition, the Potency entry in assay [15] and in assay [16] was “inactive” in each case. In addition, the outcome in [2], in [3], in assay [5], in assay [9], in assay [11] and in [12] was inactive. Moreover, the result in assay [14] and in assay [17] was inactive. Moreover, in assay [10], the max response was -1.08%.
On to `Nc1ccn([C@@H]2O[C@H](CO)[C@@H](O)C2(F)F)c(=O)n1`, for which the results for the Potency in assay [1], in assay [4] and in assay [10] were 982 nM (active), 1070 nM (active) and 756 nM (active), respectively. The compound was classed as inactive in assay [2], in assay [3], in [5], in [9], in [11] and in [12]. Further, the outcome in [14] and in [17] was inactive. Moreover, the Potency entry in assay [6], in assay [7], in [13], in assay [15] and in assay [16] was “inactive” throughout.
For the compound `CCN1C=CN(C)C1C` (stereo not given), the Potency entry in assay [1], in assay [18], in assay [4], in assay [6], in [7] and in [8] was “inactive” in each case. The Potency entry in [13], in assay [15] and in assay [16] was “inactive” each time. Also, the result in [2], in [19], in assay [3], in [5], in assay [9] and in assay [12] was inactive. For the same compound, the compound was called inactive in [14] and in assay [17]. For the same compound, in assay [10], the max response was 0.14%.
For `CCO[Si](OCC)(OCC)c1ccccc1`, the Potency result in assay [1], in assay [18], in [4], in assay [6], in assay [7] and in assay [8] was “inactive” throughout. Moreover, the Potency entry in assay [13], in assay [15] and in assay [16] was “inactive” throughout. Also, the compound was called inactive in [2], in assay [19], in assay [3], in [5], in [9] and in assay [12]. Moreover, the compound was called inactive in [14] and in assay [17]. The max response in assay [10] was 10.1%.
In the case of `NC(N)=NCCN1CCCCCCC1`, in [1], the activation (H2AX phosphorylation) is 0.429% [at 0.582 µM]. In addition, the activity change, negative = cytotoxicity in assay [20] is 0.639% [at 0.582 µM]; in [8], -1.96% [at 0.29 µM]. The activity, negative = inhibition in assay [18] is 12.8% [at 0.349 µM]. Besides, the activity change, positive = activation in assay [19] was 7.2% [at 0.349 µM]. The activity change, negative = cytotoxic in [4] is -3.18% [at 0.29 µM]; in assay [6], 0.511% [at 0.29 µM]; in assay [13], 0.55% [at 0.29 µM]. In addition, the cytotoxicity in [5] was 4.87% [at 0.29 µM]; in [14], -13.4% [at 0.29 µM]. Further, the cytotoxicity increase was 1.15% [at 0.29 µM] in assay [7], -11.2% [at 0.29 µM] in [12], -13% [at 0.29 µM] in assay [15] and 2.16% [at 0.29 µM] in assay [17]. Further, the viability change, negative = cytotoxic in assay [9] is 0.369% [at 0.29 µM]. Further, the max response in [10] was -2.62%. In addition, the activity change in [11] was 3.96% [at 0.29 µM].
For the compound `CC(C)(C)C(=O)Oc1ccc(S(=O)(=O)Nc2ccccc2C(=O)NCC(=O)O)cc1`, the Potency entry in assay [1], in assay [4], in assay [6], in [7], in assay [8] and in assay [13] was “inactive” throughout. Moreover, the Potency entry in assay [15] and in [16] was “inactive” each time. For the same compound, the call in [2], in assay [3], in assay [5], in [9], in assay [11] and in assay [12] was inactive. Further, the call in [17] was inactive. In addition, the max response in [10] is 7.92%.
Consider `CC(=O)c1ccc2ccccc2c1`, for which the Potency result in [1], in assay [4], in assay [6], in [7], in [8] and in assay [13] was “inactive” in each case. The Potency entry in assay [16] is “inactive”. Further, the call in assay [2], in [3], in assay [5], in [9] and in assay [17] was inactive. For the same compound, the max response in assay [10] is 8.54%.
